Test results reported in PubChem BioAssay (Tox21).
Where “and” joins values, the source holds several entries; their conditions need not be identical. Equal values may be shown once. Records with an inconclusive call do not appear. A structure can be active in one record and inactive in another. Calls of active or inactive are those of the source. The call rests on the fitted dose curve; in most records, active means well fitted cell-killing curve with a large enough effect in the repeat runs (not every such curve was filed as active); inconclusive means weak or mixed curves, or effect the other way; inactive means no such curve, though single readings can be large or run the other way.

assay: qHTS assay to identify small molecule antagonists of the estrogen related receptor signaling pathway with the pleiotropic PPARgamma coactivator (PGC) from Tox21 10K library - cell viability counter screen (AID 1224840); conditions: PGC/ERR reporter cells viability, CellTiter-Fluor, 17.5 h; series mostly up to 92.4 µM; viability change, negative = cytotoxic: at the top concentration; further: nearly all actives have a fitted effect of over 40% in size
Text: National Center for Advancing Translational Sciences [NCATS]
NIH Chemical Genomics Center [NCGC]
U.S. Environmental Protection Agency [EPA]
National Institutes of Environmental Health Sciences [NIEHS]
National Toxicology Program [NTP]
U.S. Food and Drug Administration [FDA]
Estrogen related receptors (ERRs), the first orphan nuclear receptors discovered, play an important role in the control of cellular energy metabolism. ERRs are required for high-energy production in response to the environmental challenges. The pleiotropic PPARgamma coactivator (PGC) is a major partner of ERR and a key regulator in energy homeostasis. Together they have been implicated in the etiology of metabolic disorders such as Type 2 diabetes and metabolic syndrome. ERR-alpha was also identified as an adverse marker for breast cancer progression; ERR-alpha-positive tumors have a poor prognosis. To screen and to identify environmental compounds that perturb the ERR and PGC/ERR signaling pathways could provide valuable information for potential therapeutic or preventive measures in the treatment of metabolic disease. To differentiate true PGC/ERR antagonists or agonist from cytotoxic substances, the assay is multiplexed with cell viability assay.
Tox21 Assay Protocol Summary:
The PGC/ERR cells were dispensed at 2,000 cells/5 ul/well in 1536-well white plates using a Multidrop dispenser. After the assay plates were incubated at a 37 C/5% CO2 incubator for 6 hours, 23 nL of compounds dissolved in DMSO, positive and negative controls or DMSO only was transferred to the assay plate by a pin tool. The plates were incubated at 37 C for 17.5 hours. 1 ul/well of CellTiter-Fluor reagent was added into the assay plates using a Flying Reagent Dispenser. After 30-minute incubation at 37 C/5% CO2, the fluorescence intensity in the plates was measured using a ViewLux plate reader.
On the % scale 0 is the no-effect control and ±100 the full control effect; potency means the concentration at half of the fitted maximal effect.

| Structure (SMILES) | viability change, negative = cytotoxic | Potency |
| --- | --- | --- |
| CCOC(=O)[C@]1(c2ccccc2)Oc2ccccc2[C@@H]1N | -7.29% (inactive) |  |
| BrCC(Br)C1CCC(Br)C(Br)C1 (stereo not given) | -0.914% (inactive) |  |
| COP(=S)(Oc1cc(Cl)c(Br)cc1Cl)c1ccccc1 (stereo not given) | -2.62% (inactive) |  |
| O=Cc1ccc(Cl)cc1Cl | -4.12% (inactive) |  |
| COC(=O)C(Br)CBr (stereo not given) | -5.93% (inactive) |  |
| Cn1cc[n+](C)c1 (tested in a mixture with another compound) | 4.27% (inactive) |  |
| CCOP(=O)(OCC)SCCSCC |  | inactive |
| CO[C@@H]1[C@H](OC(=O)NC(=O)CCl)CC[C@]2(CO2)[C@H]1[C@@]1(C)O[C@@H]1CC=C(C)C | -8.92% [at 19 µM] (inactive) |  |
| CC(=O)NC1CCSC1=O (stereo not given) | 14.2% [at 42.5 µM] (inactive) |  |
| CCCCN(N=O)C(=N)N[N+](=O)[O-] | -12.3% (inactive) |  |
| COP(=S)(OC)Oc1cc(Cl)c(I)cc1Cl | 5.17% (inactive) |  |
| CCCCOC(=O)c1ccccc1C(=O)OCc1ccccc1 |  | inactive |
| Nc1nc(N)nc(N)n1 | -0.373% (inactive) |  |
| COC(N)=O | -8.07% (inactive) |  |
| O=C(O)C1(c2ccc3c(c2)OC[C@H](Cc2ccc(-c4ccccc4)cc2)[C@H]3O)CCCC1 | -26.1% (inactive) |  |
| Nc1nc(=S)[nH][nH]1 | 1.12% (inactive) |  |
| C=CC(=O)OCC(C)C | -0.763% (inactive) |  |
| CCC(C)(NC(=O)c1cc(Cl)c(C)c(Cl)c1)C(=O)CCl (stereo not given) |  | 24.5 µM (active) |
| Cc1ccc(N)cc1C | -7.17% (inactive) |  |
| CCn1cc[n+](C)c1 |  | inactive and 55 µM (active) |

| Structure (SMILES) | viability change, negative = cytotoxic | Potency |
| --- | --- | --- |
| CO/C=C(/C(=O)OC)c1ccccc1COc1cccc(C(F)(F)F)n1 | -23.9% (inactive) |  |
| NCCCNCCCN | -5.71% (inactive) |  |
| CCOP(O)OCC | 10.8% (inactive) |  |
| CCCCNP(N)(N)=S | -6.45% (inactive) |  |
| CCOS(C)(=O)=O | 0.759% (inactive) |  |
| CCCN(CCC)c1c([N+](=O)[O-])cc(S(C)(=O)=O)cc1[N+](=O)[O-] | -27.5% (inactive) |  |
| Brc1ccccc1 | 11.3% (inactive) |  |
| C[C@@H]1CC[C@H]2[C@@H](C)C(=O)O[C@@H]3O[C@@]4(C)CC[C@@H]1[C@]32OO4 | -5.38% [at 42.5 µM] (inactive) |  |
| COc1c(C(C)(C)C)cc([N+](=O)[O-])c(C)c1[N+](=O)[O-] | 2.7% (inactive) |  |
| Clc1cc(C(Cl)(Cl)Cl)cnc1Cl | 10.3% (inactive) |  |
| COC(=O)c1cncn1C(C)c1ccccc1 (stereo not given) | 0.93% [at 42.5 µM] (inactive) |  |
| CC[C@H]1C[C@H]2[C@@H]3CCC4=CC(=O)CC[C@@H]4[C@H]3CC[C@]2(C)[C@H]1O | -3.5% [at 42.5 µM] (inactive) |  |
| CCCCCC[N+](=O)[O-] | 4.91% (inactive) |  |
| O=NN1CCNCC1 | 3.01% (inactive) |  |
| BrCCCCBr | -1.01% (inactive) |  |
| C=CC(=O)NCNC(=O)C=C | -5.57% (inactive) |  |
| CCOC(=O)C(Cl)C(C)=O (stereo not given) | 1.15% (inactive) |  |
| CC(=O)C(C)(C)C | -6.81% (inactive) |  |
| C=COC(C)=O | 3.19% (inactive) |  |
| CO/N=C(/C(=O)OC)c1ccccc1COc1ccccc1C | -1.02% (inactive) |  |
